From the supplement of paper PMC6992640
± gives the standard deviation of the averaged measurements.

Legend:
Assay in all cases: cell viability (% of vehicle); higher = less cytotoxic
HCI01 [1] = cells of a triple-negative basal-like breast cancer xenograft; details: 1 µM; 72 h
UCD52 [2] = cells of a triple-negative basal-like breast cancer xenograft; details: 1 µM; 72 h
WHIM2 [3] = cells of a triple-negative basal-like breast cancer xenograft; details: 1 µM; 72 h
WHIM30 [4] = cells of a triple-negative basal-like breast cancer xenograft; details: 1 µM; 72 h
HCI01 [5] = details: 10 µM; 72 h
HCI03 = cells of an ER-positive luminal breast cancer xenograft; details: 10 µM; 72 h
HCI09 = cells of a triple-negative luminal androgen receptor type breast cancer xenograft; details: 10 µM; 72 h
HCI11 = cells of an ER-positive luminal breast cancer xenograft; details: 10 µM; 72 h
HCI13 = cells of an ER-positive luminal breast cancer xenograft; details: 10 µM; 72 h
HCI16 = cells of a triple-negative basal-like breast cancer xenograft; details: 10 µM; 72 h
UCD52 [6] = details: 10 µM; 72 h
WHIM2 [7] = details: 10 µM; 72 h
WHIM30 [8] = details: 10 µM; 72 h

Row | Compound | cell viability (HCI01 [1]) | cell viability (UCD52 [2]) | cell viability (WHIM2 [3]) | cell viability (WHIM30 [4]) | cell viability (HCI01 [5]) | cell viability (HCI03) | cell viability (HCI09) | cell viability (HCI11) | cell viability (HCI13) | cell viability (HCI16) | cell viability (UCD52 [6]) | cell viability (WHIM2 [7]) | cell viability (WHIM30 [8])
1 | Cl.O.O=C1Cc2cc(CCN3CCN(c4nsc5ccccc45)CC3)c(Cl)cc2N1 [Ziprasidone hydrochloride monohydrate] | 88.5 | 94.7 | 94.5 | 94.6 | 33.4 ± 14 | 64.9 | 21.8 ± 4.9 | 36 | 47.8 ± 5.2 | 27.2 | 25 ± 1.1 | 35.8 ± 1.7 | 35.7 ± 5.9
2 | Cc1cc(Nc2ncc(Cl)c(Nc3ccccc3S(=O)(=O)C(C)C)n2)c(OC(C)C)cc1C1CCNCC1 | 76.4 | 45.8 | 63.1 | 47.9 | 34.4 ± 7.6 | 37.8 | 17.5 ± 1.3 | 29.3 | 27.6 ± 17 | 44.6 | 24.86 ± 0.13 | 45.5 ± 4.4 | 29.3 ± 1.2
3 | CCCCc1oc2ccc(NS(C)(=O)=O)cc2c1C(=O)c1ccc(OCCCN(CCCC)CCCC)cc1 [Dronedarone] | 98.7 | 81.4 | 91.8 | 79.8 | 32.4 ± 2 | 40.7 | 22.2 ± 1.3 | 90.5 | 35.6 ± 0.56 | 32.7 | 29.7 ± 2.9 | 41.3 ± 5.4 | 38.6 ± 2.7
4 | CO[C@H]1C[C@@H]2CC[C@@H](C)[C@@](O)(O2)C(=O)C(=O)N2CCCC[C@H]2C(=O)O[C@H]([C@H](C)C[C@@H]2CC[C@@H](O)[C@H](OC)C2)CC(=O)[C@H](C)/C=C(\C)[C@@H](O)[C@@H](OC)C(=O)[C@H](C)C[C@H](C)/C=C/C=C/C=C/1C [Rapamycin (Sirolimus)] | 78.1 | 52.6 | 68.3 | 75.4 | 40.4 ± 7.5 | 69.6 | 30.6 ± 8.6 | 51.6 | 39.5 ± 5.2 | 57.1 | 25.5 ± 2.9 | 42 ± 2.1 | 68.9 ± 29
5 | COc1cc(Nc2c(C#N)cnc3cc(OCCCN4CCN(C)CC4)c(OC)cc23)c(Cl)cc1Cl [Bosutinib (SKI-606)] | 61.1 | 30.4 | 55.4 | 68.4 | 48.4 ± 2.7 | 48 | 53.7 ± 33 | 101 | 71.4 ± 48 | 55.8 | 37.1 ± 4.8 | 36.7 ± 13 | 52.1 ± 9.3
6 | CC(O)C(=O)O.CCOc1ccc2nc3cc(N)ccc3c(N)c2c1.O [Ethacridine lactate monohydrate] | 83.7 | 95.6 | 58.8 | 68.3 | 57.6 ± 15 | 41.6 | 24.4 ± 4.4 | 36.3 | 57.4 ± 17 | – | 158 ± 32 | 49.6 ± 8.4 | 76.2 ± 3
7 | COc1ccc(C[C@H](N)C(=O)N[C@@H]2[C@H](O)[C@H](n3cnc4c(N(C)C)ncnc43)O[C@@H]2CO)cc1.Cl.Cl [Puromycin dihydrochloride] | 93.8 | 22.3 | 86.9 | 76.8 | 28.6 ± 2.4 | 58.6 | 26.89 ± 0.082 | 33.4 | 51.1 ± 14 | 52 | 34.5 ± 0.59 | 42 ± 4.2 | 33.3 ± 2.3
8 | CCC(NC(=O)C(C)NC)C(=O)N1CC(O)CC1Cc1c(-c2[nH]c3cc(F)ccc3c2CC2CC(O)CN2C(=O)C(CC)NC(=O)C(C)NC)[nH]c2cc(F)ccc12 (stereo unspecified) | 82.8 | 68.5 | 36.3 | 56.6 | 133 ± 5.6 | 99.5 | 146 ± 36 | 128 | – | 115 | 93.8 ± 8.2 | 114.1 ± 0.19 | 149 ± 20
9 | Clc1ccc(COC(Cn2ccnc2)c2ccc(Cl)cc2Cl)c(Cl)c1.O=[N+]([O-])O (stereo unspecified) [Miconazole Nitrate] | 100 | 96.9 | 111 | 95.9 | 32 ± 8.9 | 93.1 | 27.3 ± 7.1 | 79.9 | 56.9 ± 7.8 | 113 | 48.6 ± 5.8 | 37 ± 9.7 | 128 ± 2
10 | CN1CCC(COc2cnc(-c3cccc(Cn4nc(-c5cccc(C#N)c5)ccc4=O)c3)nc2)CC1 | 83.2 | 79.2 | 97.8 | 79.6 | 87.4 ± 46 | 45.7 | 15.5 ± 4.2 | 57.6 | 72.4 ± 35 | – | 28 ± 5.6 | 34.3 ± 2.1 | 65.8 ± 4.3
11 | COC(c1ccccc1)(c1ccccc1)C(Oc1nc(C)cc(C)n1)C(=O)O (stereo unspecified) [Ambrisentan] | – | – | – | – | 79.8 ± 52 | 128 | 92.8 ± 15 | 84 | 94.1 ± 1.8 | 106 | 74.7 ± 11 | 107 ± 16 | –
12 | NC(=O)OCC(COC(N)=O)c1ccccc1 [Felbamate] | – | – | – | – | 71.2 ± 42 | 137 | 90.7 ± 10 | 95.3 | 103 ± 8.3 | 101 | 81.2 ± 7.7 | 99.5 ± 11 | –
13 | COc1cccc2c1C(=O)c1c(O)c3c(c(O)c1C2=O)CC(O)(C(=O)CO)CC3OC1CC(N)C(O)C(C)O1.Cl (stereo unspecified) [Doxorubicin (Adriamycin) HCl] | 93.6 | 38.7 | 26.8 | 45.9 | 70.4 ± 23 | 196 | 29.7 ± 8.2 | 41.4 | – | 66.1 | 33.1 ± 1.4 | 35.6 ± 6.6 | 77 ± 21
14 | Cc1cnc(C(=O)O)c[n+]1[O-] [Acipimox] | – | – | – | – | 76.1 ± 45 | 159 | 98.5 ± 17 | 78.9 | 90.4 ± 3.8 | 103 | 79.6 ± 5.9 | 108 ± 1.4 | –
15 | NS(=O)(=O)c1cc2c(cc1Cl)NC(C(Cl)Cl)NS2(=O)=O (stereo unspecified) [Trichlormethiazide] | – | – | – | – | 104 ± 57 | 164 | 98.053 ± 0.0031 | 89.9 | 129.2 ± 0.42 | 186 | 142 ± 9.3 | 141 ± 8.7 | –
